Compound activity: PubChem BioAssay, Center for Chemical Genomics, University of Michigan
Dicer inh = inhibitors of human Dicer processing of pre-microRNA | Q9UPY3 | cat-ELCCA pre-miR-21 Dicer processing, chemiluminescence; active compounds read high | z-score at 25 µM | 47,000 tested, 6% active; in the data active = z-score above about 3, passing the limit was not always enough;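 also: higher signal means more uncleaved substrate so more Dicer inhibition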
Target sequence (Q9UPY3 whole entry, looked up): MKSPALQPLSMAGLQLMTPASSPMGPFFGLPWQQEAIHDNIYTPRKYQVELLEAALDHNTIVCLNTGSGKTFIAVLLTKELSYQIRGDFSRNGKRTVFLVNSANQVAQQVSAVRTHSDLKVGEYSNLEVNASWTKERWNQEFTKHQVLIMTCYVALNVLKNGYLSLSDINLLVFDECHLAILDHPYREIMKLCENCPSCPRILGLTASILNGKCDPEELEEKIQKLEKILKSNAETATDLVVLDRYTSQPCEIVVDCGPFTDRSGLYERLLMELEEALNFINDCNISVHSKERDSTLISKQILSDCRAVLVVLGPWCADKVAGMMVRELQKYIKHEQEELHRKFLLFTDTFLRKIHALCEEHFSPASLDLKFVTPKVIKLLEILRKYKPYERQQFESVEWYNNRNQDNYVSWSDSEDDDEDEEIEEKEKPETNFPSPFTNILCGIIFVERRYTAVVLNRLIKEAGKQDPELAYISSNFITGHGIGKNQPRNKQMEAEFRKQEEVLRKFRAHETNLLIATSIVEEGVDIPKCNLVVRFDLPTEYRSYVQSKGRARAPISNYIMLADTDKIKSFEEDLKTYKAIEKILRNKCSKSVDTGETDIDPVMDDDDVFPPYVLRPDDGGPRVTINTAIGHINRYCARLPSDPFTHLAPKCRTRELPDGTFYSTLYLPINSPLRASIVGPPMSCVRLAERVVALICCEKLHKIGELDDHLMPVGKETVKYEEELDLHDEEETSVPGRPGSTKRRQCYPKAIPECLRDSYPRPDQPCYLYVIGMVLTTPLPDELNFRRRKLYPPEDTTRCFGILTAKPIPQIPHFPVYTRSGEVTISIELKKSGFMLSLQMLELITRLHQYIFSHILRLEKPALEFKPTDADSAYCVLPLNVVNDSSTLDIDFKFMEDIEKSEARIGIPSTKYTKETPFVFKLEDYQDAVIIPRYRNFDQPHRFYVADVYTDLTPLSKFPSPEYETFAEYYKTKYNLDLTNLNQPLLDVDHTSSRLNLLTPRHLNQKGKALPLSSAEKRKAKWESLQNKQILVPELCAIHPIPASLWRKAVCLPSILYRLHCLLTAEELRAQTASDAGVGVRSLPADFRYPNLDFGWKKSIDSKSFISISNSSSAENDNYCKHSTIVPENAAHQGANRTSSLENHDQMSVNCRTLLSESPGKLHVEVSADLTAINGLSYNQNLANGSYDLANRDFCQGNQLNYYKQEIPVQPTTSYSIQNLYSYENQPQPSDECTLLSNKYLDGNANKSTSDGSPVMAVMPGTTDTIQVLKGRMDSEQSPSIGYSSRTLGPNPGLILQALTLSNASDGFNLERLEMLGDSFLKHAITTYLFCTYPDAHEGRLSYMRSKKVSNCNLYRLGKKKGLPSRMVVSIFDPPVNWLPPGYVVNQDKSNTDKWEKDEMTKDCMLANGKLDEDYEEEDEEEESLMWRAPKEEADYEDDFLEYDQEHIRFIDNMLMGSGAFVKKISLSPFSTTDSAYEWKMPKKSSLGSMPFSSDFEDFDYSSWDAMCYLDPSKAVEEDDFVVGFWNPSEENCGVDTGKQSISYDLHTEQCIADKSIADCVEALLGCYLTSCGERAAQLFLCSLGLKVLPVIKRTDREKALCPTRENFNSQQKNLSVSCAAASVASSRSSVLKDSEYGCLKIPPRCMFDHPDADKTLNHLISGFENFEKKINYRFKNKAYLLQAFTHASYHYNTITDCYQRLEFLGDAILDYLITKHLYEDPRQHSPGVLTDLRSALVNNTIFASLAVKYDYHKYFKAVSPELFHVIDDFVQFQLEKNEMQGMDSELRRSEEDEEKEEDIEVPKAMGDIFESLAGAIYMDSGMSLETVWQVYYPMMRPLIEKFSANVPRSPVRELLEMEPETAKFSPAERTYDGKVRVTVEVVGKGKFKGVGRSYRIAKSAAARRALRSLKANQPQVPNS
Hits are given with their value; - = inactive. The sample as a whole holds a higher share of hits than the screen did.

SMILES	Dicer inh
CCSCCOC(=O)C1=C(C)NC2=C(C(=O)CC(C)(C)C2)C1c1ccsc1 (stereo not drawn)	-
N#C/C(=C(/Oc1ccc(Cl)cc1Cl)C(F)(F)F)c1ccccc1	-
CCSCCOC(=O)C1=C(C)NC2=C(C(=O)CC(c3ccccc3)C2)C1c1ccc(F)cc1 (stereo not drawn)	-
O=C1C(=O)N(Cc2cccnc2)C(c2ccc(Cl)cc2)/C1=C(\O)c1ccccc1 (stereo not drawn)	-
COC(=O)c1sc(N2C(=O)c3oc4ccc(C)cc4c(=O)c3C2c2ccc(O)cc2)nc1C (stereo not drawn)	-
O=C(CSc1nc(-c2ccco2)cc(C(F)(F)F)n1)Nc1ccc(-n2cccc2)c(Cl)c1	-
CCOC(=O)c1cc(/C(N)=N/O)c(C)nc1C(F)(F)F	-
Cc1ccc(F)cc1NC(=O)Nc1nnc(C2CC2)s1	-
CC#CCCCC(=O)Nc1nc2ccc(OC)cc2s1	-
O=C(c1cncc(-c2cccs2)c1)N1CCN(C2c3ccccc3-c3ccccc32)CC1	-
COc1cc(C2c3c(oc4ccccc4c3=O)C(=O)N2c2ccccn2)ccc1OCc1ccccc1 (stereo not drawn)	-
CC1CN(S(=O)(=O)c2cccc(-c3cn4ccccc4n3)c2)CC(C)O1 (stereo not drawn)	-
O=C(Nc1ccc(Oc2ccc(Cl)cc2C2CCCCC2)nc1)C1CCCCC1	-
COc1ccc(NC2=NC(C)(CO)CS2)cc1 (stereo not drawn)	-
CCCCCOc1cccc(C2c3c(oc4ccccc4c3=O)C(=O)N2c2nccs2)c1 (stereo not drawn)	-
COC(=O)c1sc(N2C(=O)c3oc4ccccc4c(=O)c3C2c2ccc(OC)c(OC)c2)nc1C (stereo not drawn)	-
O=C(O)C1C2C=CC(O2)C1C(=O)NCc1cccc(Cl)c1 (stereo not drawn)	4.4
CCOC(=O)c1c[nH]c2c(F)cc(F)cc2c1=O	-
COc1ccc(-c2noc(CSc3nc4ccccc4[nH]3)n2)c(OC)c1	-
COc1ccc(Nc2nc(-c3sc(C)nc3C)cs2)cc1	-
COc1ccc(C2C3=C(Nc4[nH]c(=O)[nH]c(=O)c42)c2ccccc2C3=O)cc1 (stereo not drawn)	-
CCC1CC(C)(c2csc(Nc3ccc(C)cc3)n2)OC1=O (stereo not drawn)	-
CC(C)(C)c1ccc2nc(/C(=C\c3ccc(F)cc3)NC(=O)c3ccccc3)[nH]c2c1	-
CN(C)c1ccc(-c2nc3n(n2)C(c2ccc(F)cc2)C2=C(CC(C)(C)CC2=O)N3)cc1 (stereo not drawn)	4.63
COC(=O)c1ccc(N2C(=O)C3ON(c4ccccc4)C(c4ccc(OC)cc4OC)C3C2=O)cc1 (stereo not drawn)	-
SMILES	Dicer inh
COc1cc([N+](=O)[O-])c(OC)cc1SCC(=O)NNC(=S)Nc1cccc(Cl)c1C	-
COc1ccc(OCc2nc(C#N)c(N3CCN(c4ccccc4)CC3)o2)cc1	3.05
Cc1cc(C)nc(N2CCN(C(=O)CSc3nc4ccccc4nc3N3CCOCC3)CC2)n1	-
Cc1ccc(O)c(C2=NN3C(C2)c2cc(Br)ccc2OC3c2cccnc2)c1 (stereo not drawn)	-
COc1ccc(C2c3c(oc4ccc(C)cc4c3=O)C(=O)N2CCCN(C)C)cc1 (stereo not drawn)	-
O=C(NNC(=S)Nc1cc(Cl)ccc1Cl)C(O)(c1ccccc1)c1ccccc1	-
COc1cccc2c1OC(c1cccc(OC)c1OC)N1N=C(c3ccccc3O)CC21 (stereo not drawn)	-
Cc1[nH]oc(=O)c1C=Nc1ccccc1	-
O=C1/C(=C/c2ccsc2)CC/C1=C\c1cccs1	-
COC(=O)C(C)Oc1ccc2c(=O)c(Oc3ccccc3Cl)coc2c1 (stereo not drawn)	-
Cn1c(=O)c2c(ncn2CC(COC(=O)c2ccco2)OC(=O)c2ccco2)n(C)c1=O (stereo not drawn)	-
CN(/N=C/c1ccc(O)cc1O)c1ncc(Cl)cc1C(F)(F)F	12
CCc1nc2nc(C)c(Cc3cccc(Cl)c3)c(=O)n2[nH]1	-
Cn1c(=O)c2c(ncn2CC(=O)Nc2ccc3c(c2)OCCO3)n(C)c1=O	-
CS(=O)(=O)c1ccc2nc(NC(=O)Oc3ccccc3)sc2c1	-
COc1cc(OC)cc(C(C)(C)OC(=O)NCC(=O)O)c1	-
Nc1sc(-c2ccccc2)cc1-c1n[nH]c(=S)n1Cc1ccccc1	-
O=C(NCc1ccccc1)N1c2ccccc2Sc2ccccc21	-
O=[N+]([O-])c1ccc2c(c1)CCN2C(=S)Nc1ccccc1Cl	-
Cc1ccc2occ(C3Nc4ccccc4NC4=C3C(=O)CC(c3ccccc3)C4)c(=O)c2c1 (stereo not drawn)	-
O=C1NC(c2ccccc2)=N/C1=C/c1ccc(OCc2ccccc2)cc1	-
C=CCN(c1ccccc1C(=O)NCC(=O)O)S(=O)(=O)c1ccccc1Cl	-
O=C(CN1C(=O)NC2NC(=O)NC21)NC1CCCCC1 (stereo not drawn)	3.22
CSC(=S)N(C)NC(=O)Nc1cccc(Cl)c1	-
CC(CCC(=O)Nc1nccs1)C(=O)O (stereo not drawn)	-
SMILES	Dicer inh
Cn1c(=O)c2c(ncn2CC(=O)NC2CCSC2=O)n(C)c1=O (stereo not drawn)	-
CC1=C(C(=O)Nc2ccccc2)S(=O)CCO1 (stereo not drawn)	3.31
OCCCc1nc2ccccc2n1CCCCOc1ccc(Cl)cc1	6.1
COc1ccc(CCN2C(=O)C(Oc3ccccc3C)C2c2ccc3c(c2)OCO3)cc1 (stereo not drawn)	-
CCCCOCC1CC2(CC(C)(c3csc(N)n3)OC2=O)C(=O)O1 (stereo not drawn)	-
Fc1ccc(-c2nc3c4c5c(sc4ncn3n2)CCCC5)cc1	3.95
NC(=O)C1CCN(C(=O)C2CC(c3ccccc3Cl)=NO2)CC1 (stereo not drawn)	-
Cc1ccc(/C(O)=C2\C(=O)C(=O)N(CCCN(C)C)C2c2ccc(C)cc2)cc1 (stereo not drawn)	-
Cc1cc(Cc2cccs2)c(=O)[nH]n1	-
Cc1nc(COc2ccc(C(C)(C)C)cc2)sc1C(=O)NNC(=O)c1ccc(Cl)cc1Cl	-
COc1ccc(O)c(C2=NN3C(C2)c2cc(Br)ccc2OC3c2cccnc2)c1 (stereo not drawn)	-
O=c1[nH]c2cc(Cl)ccc2c(-c2ccccc2)c1Sc1ccccn1	-
CCCCOc1cccc(C2c3c(oc4ccccc4c3=O)C(=O)N2c2ccccn2)c1 (stereo not drawn)	3.24
COc1ccc(/C(O)=C2\C(=O)C(=O)N(CCN(C)C)C2c2ccccc2F)cc1 (stereo not drawn)	3.4
COc1ccc(Oc2ccc(C(F)(F)F)c(NC(=O)C3CCC3C(=O)O)c2)cc1 (stereo not drawn)	-
Cc1cc(Oc2ccc(=O)n(C)n2)nc(SCC(N)=O)n1	-
CCOC(=O)c1sc(S(C)=NC(=O)c2ccc(Cl)cc2)c2c1CCC=C2 (stereo not drawn)	-
CC(C)(C)n1nc(C2CC2)c(Br)c1NC(=O)c1ccccc1Cl	-
CCOc1ccc2nc(Nc3nc(O)cc(=O)[nH]3)nc(C)c2c1	-
CCOC(=O)CN1C(=O)C(O)(CC(=O)c2cccs2)c2ccccc21 (stereo not drawn)	-
O=[N+]([O-])c1ccc2c(c1)NC(c1ccc([N+](=O)[O-])s1)N2 (stereo not drawn)	-
O=C(O)/C(=N/NC(=O)c1ccc(Cl)cc1)c1ccccc1	-
COC(=O)C(O)(NC(=O)c1ccccc1)C(F)(F)F (stereo not drawn)	-
Cc1cc(Cl)ccc1NC(c1ccccn1)c1ccc2cccnc2c1O (stereo not drawn)	9.1
CC1CCN(CC(C)OC(=O)C2COc3ccccc3O2)CC1 (stereo not drawn)	-
SMILES	Dicer inh
c1ccc(-n2cnc3cc(NCc4ccco4)ccc32)cc1	4.72
CCOC(=O)C(Cc1c(C)[nH]c2ccccc12)C(=O)OCC	-
CCOC(=O)c1cnc2cc(Cl)c(F)cc2c1N1CC(C)OC(C)C1 (stereo not drawn)	11
Cc1nnc2n1NC(c1ccc(Cl)cc1)C(C(=O)Nc1ccc(Br)cc1F)S2 (stereo not drawn)	-
COc1ccc(OC)c(CNc2nc3ccccc3n2C)c1	-
ONC=Nc1cc(Cl)c(-n2cccc2)cc1Cl	-
CC1CCCCN1C(=O)c1cc2n(n1)C(C(F)(F)F)CC(c1ccco1)N2 (stereo not drawn)	-
Cc1cc(NC(=O)CSc2nc3c(c(C(F)(F)F)n2)CCc2ccccc2-3)no1	-
CCOC(=O)c1sc(SC)c2c1CCC=C2	-
Cc1cccc(NC(c2ccc(F)cc2)c2ccc3cccnc3c2O)n1 (stereo not drawn)	8.9
CC(=O)Oc1ccc2c(c1)C(C)=CC(C)(C)N2C(C)=O	-
Cc1c2c(=O)n(-c3nc4ccccc4s3)nc-2cc(O)n1CCc1cnc[nH]1	3.6
c1ccc(CCNCCN2CCOCC2)cc1	-
COc1nc(-c2ccccc2)ccc1-c1noc(-c2ccc(C)cc2)n1	-
CCOC(=O)C(NC(=O)c1ccccc1Cl)(Nc1ccccn1)C(F)(F)F (stereo not drawn)	3.4
Fc1ccc(Nc2nc(-c3ccc(F)c(F)c3)cs2)c(F)c1	60
Cc1oc2c(F)c(F)c(F)c(F)c2c1-c1noc(C(C)(C)C)n1	-
